# Source: the supplement of paper PMC8728848
# This excerpt belongs to a sample that is enriched for the strongest signals.
# B1: MAA (Maackia amurensis), P0DKL3 (protein)
# chain: MATSNSKPTQVLLATFLTFFFLLLNNVNSSDELSFTINNFVPNEADLLFQGEASVSSTGVLQLTRVENGQPQKYSVGRALYAAPVRIWDNTTGSVASFSTSFTFVVKAPNPDITSDGLAFYLAPPDSQIPSGSVSKYLGLFNNSNSDSSNQIVAVELDTYFAHSYDPWDPNYRHIGIDVNGIESIKTVQWDWINGGVAFATITYLAPNKTLIASLVYPSNQTTFSVAASVDLKEILPEWVRVGFSAATGYPTEVETHDVLSWSFTSTLEANCDAATENNVHIARYTA
# Experiments:
# Assay in all cases: glycan array binding signal (z-score within array); higher = stronger binding
# Settings in all cases: glycan notation: IUPAC condensed, linker removed
# [1] = molecular target: Fuc(a1-2)Gal(b1-3)GlcNAc(b1-3)Gal(b1-4)Glc
# In short: (§1)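 Negative Z-scores can be read as non-binding. The Z-score is calculated within each array and then averaged across arrays of one protein sequence at different concentrations or buffers and across linkers. Arrays, 3228 in all, were curated from the Consortium for Functional Glycomics database and kept only where the protein sequence was available.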
# [2] = molecular target: Fuc(a1-2)Gal(b1-3)GlcNAc(b1-3)[Gal(b1-4)GlcNAc(b1-6)]Gal(b1-4)Glc
# In short: as §1
# [3] = molecular target: Fuc(a1-2)Gal(b1-4)GlcNAc(b1-2)[Fuc(a1-2)Gal(b1-4)GlcNAc(b1-4)]Man(a1-3)[Fuc(a1-2)Gal(b1-4)GlcNAc(b1-2)Man(a1-6)]Man(b1-4)GlcNAc(b1-4)GlcNAc
# In short: as §1
# [4] = molecular target: Fuc(a1-2)Gal6S(b1-4)Glc6S
# In short: as §1
# [5] = molecular target: Fuc(a1-2)[Gal(a1-3)]Gal
# In short: as §1
# [6] = molecular target: Fuc(a1-2)[Gal(a1-3)]Gal(b1-3)GlcNAc
# In short: as §1
# [7] = molecular target: Fuc(a1-2)[GalNAc(a1-3)]Gal(b1-4)GlcNAc
# In short: as §1
# [8] = molecular target: Fuc(a1-2)[GalNAc(a1-3)]Gal(b1-4)GlcNAc(b1-3)GalNAc
# In short: as §1
# [9] = molecular target: Fuc(a1-2)[GalNAc(b1-3)]Gal
# In short: as §1
# [10] = molecular target: Fuc(a1-3)[Gal(b1-4)]GlcNAc(b1-4)Gal(b1-4)[Fuc(a1-3)]GlcNAc
# In short: as §1
# [11] = molecular target: Fuc(a1-3)[Gal(b1-4)]GlcNAc6S
# In short: as §1
# [12] = molecular target: Fuc(a1-3)[Gal3S(b1-4)]GlcNAc6S
# In short: as §1
# [13] = molecular target: Gal(a1-3)Gal(b1-3)[Fuc(a1-4)]GlcNAc(b1-2)Man(a1-3)[Gal(a1-3)Gal(b1-3)[Fuc(a1-4)]GlcNAc(b1-2)Man(a1-6)]Man(b1-4)GlcNAc(b1-4)GlcNAc
# In short: as §1
# [14] = molecular target: Gal(a1-3)Gal(b1-4)GlcNAc
# In short: as §1
# [15] = molecular target: Gal(b1-3)GlcNAc(b1-3)Gal(b1-4)[Fuc(a1-3)]GlcNAc(b1-6)[Gal(b1-3)GlcNAc(b1-3)]Gal(b1-4)Glc
# In short: as §1
# [16] = molecular target: Gal(b1-3)[Neu5Ac(b2-6)]GalNAc
# In short: as §1
# [17] = molecular target: Gal(b1-4)GlcNAc(b1-2)Man(a1-3)[Gal(b1-4)GlcNAc(b1-2)Man(a1-6)]Man(b1-4)GlcNAc(b1-4)GlcNAc
# In short: as §1
# [18] = molecular target: Gal(b1-4)GlcNAc(b1-3)Gal(b1-4)GlcNAc(b1-2)Man(a1-3)[Gal(b1-4)GlcNAc(b1-3)Gal(b1-4)GlcNAc(b1-2)Man(a1-6)]Man(b1-4)GlcNAc(b1-4)[Fuc(a1-6)]GlcNAc
# In short: as §1
# [19] = molecular target: Gal(b1-4)GlcNAc(b1-6)[Gal(b1-4)GlcNAc(b1-3)]GalNAc
# In short: as §1
# [20] = molecular target: Gal(b1-6)Gal
# In short: as §1
# [21] = molecular target: Gal3S(b1-3)GlcNAc
# In short: as §1
# [22] = molecular target: Gal3S(b1-4)Glc
# In short: as §1
# [23] = molecular target: Gal3S(b1-4)Glc6S
# In short: as §1
# [24] = molecular target: Gal3S(b1-4)GlcNAc
# In short: as §1
# [25] = molecular target: Gal3S(b1-4)GlcNAc6S
# In short: as §1
# [26] = molecular target: Gal3S(b1-4)[Fuc(a1-3)]GlcNAc6S
# In short: as §1
# [27] = molecular target: GalNAc(a1-3)Gal
# In short: as §1
# [28] = molecular target: GalNAc(b1-3)GalNAc
# In short: as §1
# [29] = molecular target: GalNAc3S(b1-4)GlcNAc
# In short: as §1
# [30] = molecular target: Glc(b1-4)Glc
# In short: as §1
# [31] = molecular target: GlcNAc(a1-4)Gal(b1-3)GlcNAc
# In short: as §1
# [32] = molecular target: GlcNAc(b1-3)Gal(b1-4)GlcNAc(b1-3)Gal(b1-4)GlcNAc(b1-3)Gal(b1-4)GlcNAc(b1-2)[GlcNAc(b1-3)Gal(b1-4)GlcNAc(b1-3)Gal(b1-4)GlcNAc(b1-3)Gal(b1-4)GlcNAc(b1-6)]Man(a1-6)[GlcNAc(b1-3)Gal(b1-4)GlcNAc(b1-3)Gal(b1-4)GlcNAc(b1-3)Gal(b1-4)GlcNAc(b1-2)Man(a1-3)]Man(b1-4)GlcNAc(b1-4)[Fuc(a1-6)]GlcNAc
# In short: as §1
# [33] = molecular target: Man(a1-2)Man(a1-2)Man(a1-6)[Man(a1-3)]Man
# In short: as §1
# [34] = molecular target: Man(a1-2)Man(a1-3)[Man(a1-6)]Man(a1-6)[Man(a1-2)Man(a1-3)]Man(b1-4)GlcNAc(b1-4)GlcNAc
# In short: as §1
# [35] = molecular target: Neu5Ac(a2-3)Gal(b1-3)GalNAc(b1-4)[Neu5Ac(a2-8)Neu5Ac(a2-3)]Gal(b1-4)Glc
# In short: as §1
# [36] = molecular target: Neu5Ac(a2-3)Gal(b1-3)GlcNAc(b1-3)Gal(b1-3)GlcNAc
# In short: as §1
# [37] = molecular target: Neu5Ac(a2-3)Gal(b1-3)[GlcNAc(b1-6)]GalNAc
# In short: as §1
# [38] = molecular target: Neu5Ac(a2-3)Gal(b1-4)GlcNAc(b1-2)Man(a1-3)[Neu5Ac(a2-3)Gal(b1-4)GlcNAc(b1-2)Man(a1-6)]Man(b1-4)GlcNAc(b1-4)GlcNAc
# In short: as §1
# [39] = molecular target: Neu5Ac(a2-3)Gal(b1-4)GlcNAc(b1-3)Gal(b1-4)GlcNAc(b1-3)Gal(b1-4)GlcNAc
# In short: as §1
# [40] = molecular target: Neu5Ac(a2-3)Gal(b1-4)GlcNAc(b1-3)Gal(b1-4)GlcNAc(b1-3)[Neu5Ac(a2-3)Gal(b1-4)GlcNAc(b1-3)Gal(b1-4)GlcNAc(b1-6)]GalNAc
# In short: as §1
# [41] = molecular target: Neu5Ac(a2-3)Gal(b1-4)[Fuc(a1-3)]GlcNAc6S
# In short: as §1
# [42] = molecular target: Neu5Ac(a2-6)Gal(b1-4)GlcNAc(b1-3)Gal(b1-4)GlcNAc(b1-3)[Neu5Ac(a2-6)Gal(b1-4)GlcNAc(b1-3)Gal(b1-4)GlcNAc(b1-6)]GalNAc
# In short: as §1
# [43] = molecular target: Neu5Ac(a2-6)GalNAc
# In short: as §1
# [44] = molecular target: Neu5Ac(a2-8)Neu5Ac(a2-3)Gal(b1-4)GlcNAc
# In short: as §1
# [45] = molecular target: Neu5Ac(a2-8)Neu5Ac(a2-8)Neu5Ac(a2-3)[GalNAc(b1-4)]Gal(b1-4)Glc
# In short: as §1
# [46] = molecular target: Neu5Gc(a2-3)Gal(b1-4)GlcNAc(b1-3)Gal(b1-4)GlcNAc(b1-2)Man(a1-3)[Neu5Gc(a2-3)Gal(b1-4)GlcNAc(b1-3)Gal(b1-4)GlcNAc(b1-2)Man(a1-6)]Man(b1-4)GlcNAc(b1-4)GlcNAc
# In short: as §1
# [47] = molecular target: Neu5Gc(a2-8)Neu5Gc(a2-3)Gal(b1-4)GlcNAc
# In short: as §1
# [48] = molecular target: Neu5Gc(a2-8)Neu5Gc(a2-3)Gal(b1-4)GlcNAc(b1-3)Gal(b1-4)GlcNAc
# In short: as §1
binder,measurement,setting,value
B1,glycan array binding signal (z-score),[1],-0.221
same,glycan array binding signal (z-score),[2],-0.262
same,glycan array binding signal (z-score),[3],-0.059
same,glycan array binding signal (z-score),[4],-0.191
same,glycan array binding signal (z-score),[5],-0.152
same,glycan array binding signal (z-score),[6],-0.153
same,glycan array binding signal (z-score),[7],-0.228
same,glycan array binding signal (z-score),[8],-0.128
same,glycan array binding signal (z-score),[9],-0.178
same,glycan array binding signal (z-score),[10],-0.094
same,glycan array binding signal (z-score),[11],-0.2
same,glycan array binding signal (z-score),[12],2.89
same,glycan array binding signal (z-score),[13],0.162
same,glycan array binding signal (z-score),[14],-0.243
same,glycan array binding signal (z-score),[15],-0.145
same,glycan array binding signal (z-score),[16],-0.219
same,glycan array binding signal (z-score),[17],-0.204
same,glycan array binding signal (z-score),[18],0.122
same,glycan array binding signal (z-score),[19],-0.204
same,glycan array binding signal (z-score),[20],-0.212
same,glycan array binding signal (z-score),[21],1.5
same,glycan array binding signal (z-score),[22],5.2
same,glycan array binding signal (z-score),[23],6.87
same,glycan array binding signal (z-score),[24],6.25
same,glycan array binding signal (z-score),[25],4.71
same,glycan array binding signal (z-score),[26],7.75
same,glycan array binding signal (z-score),[27],-0.197
same,glycan array binding signal (z-score),[28],-0.186
same,glycan array binding signal (z-score),[29],2.31
same,glycan array binding signal (z-score),[30],-0.161
same,glycan array binding signal (z-score),[31],-0.226
same,glycan array binding signal (z-score),[32],0.282
same,glycan array binding signal (z-score),[33],-0.236
same,glycan array binding signal (z-score),[34],-0.2
same,glycan array binding signal (z-score),[35],-0.163
same,glycan array binding signal (z-score),[36],-0.173
same,glycan array binding signal (z-score),[37],-0.229
same,glycan array binding signal (z-score),[38],1.17
same,glycan array binding signal (z-score),[39],1.27
same,glycan array binding signal (z-score),[40],1.22
same,glycan array binding signal (z-score),[41],-0.236
same,glycan array binding signal (z-score),[42],0.454
same,glycan array binding signal (z-score),[43],-0.257
same,glycan array binding signal (z-score),[44],0.479
same,glycan array binding signal (z-score),[45],-0.155
same,glycan array binding signal (z-score),[46],2.07
same,glycan array binding signal (z-score),[47],0.744
same,glycan array binding signal (z-score),[48],1.13
